# A number with no mark means an inactive call. Records with an inconclusive call do not appear. Where a call stands in place of a potency, no number is given. Active and inactive are the calls of the source. Unless noted, calls follow the shape of the dose curve; as a rule, active = well fitted curve in the direction sought with a large enough effect; inconclusive = small, poorly fitted or top-dose-only effect, or another doubt; inactive = no such curve, though single readings can be large; an effect the other way counts as inactive or inconclusive.
# Columns and labels:
# [1] = target: 3',5'-cyclic-AMP phosphodiesterase 4B (Homo sapiens) (UniProt Q07343); assay: qHTS Assay for Inhibitors of PDE-IV (AID 607; active = well fitted activation curve with a large enough effect in the main read-out, with a control signal flat, not every such curve was filed as active; also: potency is read from the fitted curve at half-maximal effect); settings: HEK293 ACTOne CNG channel cells, membrane potential fluorescence; series mostly up to 22.9 µM
# 3',5'-cyclic-AMP phosphodiesterase 4B (Homo sapiens), sequence (Q07343 whole entry, looked up): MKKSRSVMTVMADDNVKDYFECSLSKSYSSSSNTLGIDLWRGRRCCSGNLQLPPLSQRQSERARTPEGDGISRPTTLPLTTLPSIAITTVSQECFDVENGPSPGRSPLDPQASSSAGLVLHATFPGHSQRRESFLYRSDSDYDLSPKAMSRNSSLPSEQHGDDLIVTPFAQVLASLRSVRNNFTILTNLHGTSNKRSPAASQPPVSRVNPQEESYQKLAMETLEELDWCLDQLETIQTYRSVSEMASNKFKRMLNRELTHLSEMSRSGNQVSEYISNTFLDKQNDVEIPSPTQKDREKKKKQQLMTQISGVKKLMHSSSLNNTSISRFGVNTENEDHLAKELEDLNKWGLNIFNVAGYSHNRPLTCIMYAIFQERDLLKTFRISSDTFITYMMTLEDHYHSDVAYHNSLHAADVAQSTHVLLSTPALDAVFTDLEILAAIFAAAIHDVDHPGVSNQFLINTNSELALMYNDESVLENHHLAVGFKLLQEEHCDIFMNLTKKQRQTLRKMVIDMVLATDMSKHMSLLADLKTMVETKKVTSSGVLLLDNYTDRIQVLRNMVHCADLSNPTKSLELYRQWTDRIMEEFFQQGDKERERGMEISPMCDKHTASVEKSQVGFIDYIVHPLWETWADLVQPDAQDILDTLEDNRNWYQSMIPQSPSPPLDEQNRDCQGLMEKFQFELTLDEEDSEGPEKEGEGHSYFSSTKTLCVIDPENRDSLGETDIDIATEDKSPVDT
# Method in brief: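 Cell-based read-out of cAMP via a modified cyclic nucleotide-gated channel and membrane potential dye (535/590 nm) in HEK293 cells expressing PDE4 endogenously. Compounds tested up to 22.9 uM final; 100 uM RO 20-1724 reference.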
# [2] = target: Cytochrome P450 2C9 (Homo sapiens) (UniProt P11712); assay: qHTS Assay for Inhibitors and Substrates of Cytochrome P450 2C9 (AID 883); settings: recombinant CYP2C9, luciferin-H luminescence, 60 min; series mostly up to 57.1 µM; also: nearly all actives have a fitted effect of over 60% in size; also: potency is read from the fitted curve at half-maximal effect
# Cytochrome P450 2C9 (Homo sapiens), sequence (P11712 whole entry, looked up): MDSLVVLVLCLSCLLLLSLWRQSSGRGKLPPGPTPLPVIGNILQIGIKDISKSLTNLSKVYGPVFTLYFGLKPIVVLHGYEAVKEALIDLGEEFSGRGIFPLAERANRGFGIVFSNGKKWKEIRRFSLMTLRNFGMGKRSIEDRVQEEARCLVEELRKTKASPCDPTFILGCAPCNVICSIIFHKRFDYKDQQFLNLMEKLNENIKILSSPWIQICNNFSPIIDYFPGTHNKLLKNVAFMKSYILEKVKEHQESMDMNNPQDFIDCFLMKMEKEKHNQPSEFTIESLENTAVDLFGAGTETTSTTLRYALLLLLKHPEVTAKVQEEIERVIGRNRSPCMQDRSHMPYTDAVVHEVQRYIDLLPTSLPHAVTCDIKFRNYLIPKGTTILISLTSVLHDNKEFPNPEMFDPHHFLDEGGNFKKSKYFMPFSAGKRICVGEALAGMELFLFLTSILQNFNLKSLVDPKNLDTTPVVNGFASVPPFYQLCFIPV
# Method in brief: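 Signal: luciferase luminescence reporting luciferin produced by CYP2C9. Conditions: 10nM enzyme, Luciferin-H 100uM at KM, 25mM KPO4, 37C, 60 min NADPH-driven reaction. Reference: 57uM sulphaphenazole as 100% inhibition.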
# [3] = target: Cytochrome P450 3A4 (Homo sapiens) (UniProt P08684); assay: qHTS Assay for Activators of Cytochrome P450 3A4 (AID 885); settings: recombinant CYP3A4, Luciferin-PPXE luminescence, 60 min; series mostly up to 57.1 µM; also: nearly all actives have a fitted effect of over 65% in size
# Cytochrome P450 3A4 (Homo sapiens), sequence (P08684 whole entry, looked up): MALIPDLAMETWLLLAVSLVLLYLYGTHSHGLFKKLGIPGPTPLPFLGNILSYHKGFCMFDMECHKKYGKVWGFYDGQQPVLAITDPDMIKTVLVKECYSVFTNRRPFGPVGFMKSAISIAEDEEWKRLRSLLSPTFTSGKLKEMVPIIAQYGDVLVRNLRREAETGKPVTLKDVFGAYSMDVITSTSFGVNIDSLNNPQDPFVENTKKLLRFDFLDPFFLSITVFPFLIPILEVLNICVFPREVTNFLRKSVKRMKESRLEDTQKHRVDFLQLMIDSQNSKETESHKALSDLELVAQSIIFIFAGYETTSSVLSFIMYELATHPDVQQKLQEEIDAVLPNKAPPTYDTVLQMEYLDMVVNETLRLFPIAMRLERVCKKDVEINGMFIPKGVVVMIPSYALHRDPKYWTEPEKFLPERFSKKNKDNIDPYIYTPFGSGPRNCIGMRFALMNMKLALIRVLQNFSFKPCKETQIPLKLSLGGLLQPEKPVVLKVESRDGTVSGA
# Method in brief: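 Signal was normalized against complete inhibition by 57 uM ketoconazole. The reaction used 20nM CYP3A4 with 25uM Luciferin-PPXE, 10-min compound preincubation and a 60-min NADPH-supported step at RT.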
# [4] = target: Cytochrome P450 2D6 (Homo sapiens) (UniProt P10635); assay: qHTS Assay for Inhibitors and Substrates of Cytochrome P450 2D6 (AID 891); settings: recombinant CYP2D6, luciferin-ME EGE luminescence; series mostly up to 57.1 µM;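 also: luciferin methyl ether substrate demethylated by CYP2D6 with NADPH regeneration; nearly all actives have a fitted effect of over 60% in size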
# Cytochrome P450 2D6 (Homo sapiens), sequence (P10635 whole entry, looked up): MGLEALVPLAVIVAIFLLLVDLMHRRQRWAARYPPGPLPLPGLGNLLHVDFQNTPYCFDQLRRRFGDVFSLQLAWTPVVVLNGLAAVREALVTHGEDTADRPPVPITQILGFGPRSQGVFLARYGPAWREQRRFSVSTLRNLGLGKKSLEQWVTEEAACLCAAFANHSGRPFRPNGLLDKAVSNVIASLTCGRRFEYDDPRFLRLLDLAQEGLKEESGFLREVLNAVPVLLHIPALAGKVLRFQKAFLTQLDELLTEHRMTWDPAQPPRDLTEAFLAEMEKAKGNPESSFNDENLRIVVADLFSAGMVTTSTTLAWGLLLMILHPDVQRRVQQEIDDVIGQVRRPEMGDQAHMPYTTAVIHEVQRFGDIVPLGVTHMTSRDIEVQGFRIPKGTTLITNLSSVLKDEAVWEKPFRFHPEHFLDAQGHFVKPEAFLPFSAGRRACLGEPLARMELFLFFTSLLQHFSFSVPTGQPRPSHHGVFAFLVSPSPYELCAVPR
# Method in brief: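 Human CYP2D6 (5 nM) with 30 uM Luciferin-ME EGE (at Km) in 100 mM KPO4, compound preincubated 10 min, then NADPH regeneration system for 60 min at room temperature. Luciferin read by luminescence; normalized to 1.43 uM quinidine.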
# [5] = Cell Viability - Mesenchymal (AID 546); settings: mesenchymal cells viability, qHTS; series mostly up to 91.7 µM;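 also: cells exposed to compound for 40 hours before reading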
# Method in brief: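 Human kidney mesenchymal cells from normal renal glomeruli, 1000 cells/well, rested 5 hr at 37 °C, then treated 40 hr at 37 °C in complete medium. Cellular ATP read by CellTiter-Glo luminescence; AC50 from Hill-equation fits.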
# [6] = Cellular Toxicity (caspase-3) HepG2 (AID 654); settings: HepG2 caspase-3 activation, luminescence, 0% = DMSO only, 100% = tamoxifen; series mostly up to 92.2 µM;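 also: cells exposed to compound for 16 hours before reading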
# Method in brief: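 HepG2 cells (1500/well) in complete medium were treated with compounds for 16 hr at 37 °C. Caspase-3/7 activity was then read as luminescence from peptide-aminoluciferin cleavage. AC50 came from Hill fits, normalized to DMSO and 100 uM tamoxifen.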
# [7] = Cellular Toxicity (caspase-3) Jurkat (AID 655); settings: Jurkat caspase-3 activation, luminescence, DMSO = 0%, tamoxifen = 100%; at 92.2 µM (top of the series);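 also: cells exposed to compound for 16 h at 37 °C before reading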
# Method in brief: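 Luminescent Caspase-Glo 3/7 read-out (20 min, room temperature) after 16 h compound treatment at 37 C of 5000 Jurkat cells per well. AC50 derived by Hill-equation fitting, scaled between DMSO basal and 100 uM tamoxifen stimulation.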
# [8] = Cellular Toxicity (caspase-3) HUV-EC-C (AID 656); settings: HUV-EC-C cells, caspase-3 activation (apoptosis), vehicle = 0, 100 µM tamoxifen = 100%; series mostly up to 92.2 µM
# Method in brief: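 Luminescent Caspase-Glo 3/7 readout after 16 h, 37 °C compound exposure of HUV-EC-C endothelial cells, 1000 per well, complete medium. AC50 derived by Hill fitting, with DMSO as baseline and 100 uM tamoxifen as full activation.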
# [9] = Cellular Toxicity (caspase-3) SHSY5Y (AID 657); settings: SH-SY5Y caspase-3 activation, DMSO zero, 10 µM staurosporine = 100%; series mostly up to 91.7 µM
# Method in brief: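 Luminescent Caspase-Glo 3/7 read-out, 1 hr room temperature, follows 16 hours of compound treatment of SH-SY5Y cells at 37 °C. Normalization: DMSO basal, 10 uM staurosporine as 100%; AC50 values from Hill-equation concentration-response fits.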
# [10] = Cellular Toxicity (caspase-3) BJ (AID 658); settings: BJ fibroblasts, luminescence, normalized: DMSO 0%, staurosporine 100%; series mostly up to 91.7 µM
# Method in brief: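 BJ human foreskin fibroblasts, 1000 cells/well, treated 16 hours at 37 °C in complete medium; caspase 3/7 activity by Caspase-Glo luminescence after 1 hr at room temperature. Normalized to DMSO and 10 uM staurosporine; AC50 from Hill fits.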
# [11] = Cellular Toxicity (caspase-3) MRC-5 (AID 659); settings: MRC-5 cells, luminescence, normalized: DMSO 0%, 10 µM staurosporine 100%; series mostly up to 91.7 µM
# Method in brief: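 MRC-5 human normal lung fibroblasts, 1500 cells/well, treated 16 h at 37 °C in complete medium. Caspase 3/7 measured by Caspase-Glo luminescence after 1 h at room temperature. Normalized to DMSO and 10 uM staurosporine; AC50 from Hill fit.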
# [12] = Cellular Toxicity (caspase-3) Mesangial (AID 660); settings: mesangial cells, normalized: DMSO 0%, 100 µM tamoxifen 100%; series mostly up to 91.7 µM
# Method in brief: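 Human renal glomerular mesangial cells (1000/well) were treated with compounds for 16 h at 37 °C in complete medium, then caspase 3/7 activity was read by Caspase-Glo luminescence. Data were normalized to DMSO and 100 uM tamoxifen; AC50 from Hill fits.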
# [13] = Cellular Toxicity (caspase-3) SK-N-SH (AID 661); settings: SK-N-SH caspase-3 activation, qHTS, DMSO as zero, staurosporine as full; series mostly up to 91.7 µM
# Method in brief: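 SK-N-SH human neuroblastoma cells (1500/well) were treated with compounds for 16 hr at 37 °C in complete medium; caspase 3/7 activity was read by Caspase-Glo luminescence. AC50 came from Hill fits of data normalized to DMSO and 10 uM staurosporine.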
# [14] = Cellular Toxicity (caspase-3) H-4-II-E (AID 663); settings: H-4-II-E rat hepatoma, scaled: DMSO 0%, 100 µM tamoxifen 100%; series mostly up to 92.2 µM;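 also: cells exposed to compound for 16 hr before readout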
# Method in brief: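 Rat hepatoma H-4-II-E cells (1500/well) plated 5 hr, then exposed to compound titrations for 16 hr at 37 °C. Caspase-Glo 3/7 luminescence read after 20 min at RT; data normalized to DMSO and 100 uM tamoxifen, AC50 from Hill fits.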
# [15] = Cellular Toxicity (caspase-3) Hek293 (AID 664); settings: HEK293 caspase-3 activation, DMSO = 0%, 100 µM tamoxifen = 100%; series mostly up to 92.2 µM;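 also: cells exposed to compound for 16 h at 37 °C before readout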
# Method in brief: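 HEK293 cells were exposed to compounds in complete medium for 16 hr at 37 °C, then caspase-3/7 activity was read by Caspase-Glo 3/7 luminescence after 20 min at room temperature. Data normalized to DMSO and 100 uM tamoxifen; AC50 from Hill fits.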
# [16] = Cellular Toxicity (caspase-3) N2a (AID 665); settings: N2a cells, luminescence, normalized: DMSO 0%, 10 µM staurosporine 100%; series mostly up to 92.2 µM;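 also: compound exposure lasted 16 h at 37 °C before readout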
# Method in brief: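 Mouse N2a neuroblastoma cells (1500/well) were treated with compounds for 16 h at 37 °C, then caspase-3/7 activity was read by Caspase-Glo luminescence after 1 h at room temperature. Data were normalized to DMSO and 10 uM staurosporine; AC50 from Hill fits.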
# [17] = Cellular Toxicity (caspase-3) NIH 3T3 (AID 666); settings: NIH 3T3 caspase-3 activation, apoptosis/toxicity, 0% DMSO, 100% is 100 µM tamoxifen; series mostly up to 92.2 µM;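 also: caspase signal read after 16 h compound exposure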
# Method in brief: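 Mouse NIH 3T3 fibroblasts (1000 cells/well) were treated with compound for 16 hr at 37°C in complete medium; caspase-3/7 activity was read by Caspase-Glo luminescence. Normalized to DMSO and 100 uM tamoxifen; AC50 from Hill fits.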
# [18] = Cellular Toxicity (caspase-3) Renal Proximal Tubule (AID 667); settings: renal proximal tubule cells, primary cells freshly taken from rat, solvent-only wells 0%, staurosporine 100%; series mostly up to 91.7 µM;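 also: cells exposed to compound for 16 hours at 37 °C before detection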
# Method in brief: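 Caspase 3/7 activation measured by luminescent aminoluciferin release in primary rat proximal tubule cells after 16 hr compound exposure at 37 °C. AC50 from Hill-fitted concentration-response, scaled between DMSO and 10 uM staurosporine.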
# [19] = target: Cytochrome P450 3A4 (Homo sapiens) (UniProt P08684); assay: qHTS Assay for Inhibitors and Substrates of Cytochrome P450 3A4 (AID 884); settings: recombinant CYP3A4, Luciferin-PPXE luminescence; series mostly up to 57.1 µM; also: nearly all actives have a fitted effect of over 50% in size
# Method in brief: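 20 nM human CYP3A4 with 25 uM Luciferin-PPXE (at KM) in 200 mM KPO4, preincubated 10 min with compound; NADPH regeneration started a 60 min RT reaction. Luciferin detected by luminescence, normalized to 57 uM ketoconazole as full inhibition.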
# [20] = target: Guanine nucleotide-binding protein G(i) subunit alpha-1 (Homo sapiens) (UniProt P63096); assay: qHTS Assay for Inhibitors of RGS12 GoLoco Motif Activity (Green Fluorophore) (AID 879); settings: Galphai1/FITC-RGS12 GoLoco peptide, fluorescence polarization; series mostly up to 57.1 µM;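 also: negative values mean loss of peptide binding seen as reduced polarization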
# Guanine nucleotide-binding protein G(i) subunit alpha-1 (Homo sapiens), sequence (P63096 whole entry, looked up): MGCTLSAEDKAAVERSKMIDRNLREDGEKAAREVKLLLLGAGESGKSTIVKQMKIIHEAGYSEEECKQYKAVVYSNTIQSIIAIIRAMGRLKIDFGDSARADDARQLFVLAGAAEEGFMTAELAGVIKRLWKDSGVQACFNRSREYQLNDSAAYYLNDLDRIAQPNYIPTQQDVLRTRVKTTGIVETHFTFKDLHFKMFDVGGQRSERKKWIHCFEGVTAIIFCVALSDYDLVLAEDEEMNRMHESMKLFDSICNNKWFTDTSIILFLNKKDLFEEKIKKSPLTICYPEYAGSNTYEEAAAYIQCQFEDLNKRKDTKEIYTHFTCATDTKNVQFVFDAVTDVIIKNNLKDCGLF
# Method in brief: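 Fluorescence polarization assay: 50 nM Gαi1 with 10 nM FITC-labeled RGS12 GoLoco peptide in 10 mM Tris pH 7.5, 150 mM NaCl, 0.1 mM GDP, 0.05% NP40, 10 min at room temperature with compound.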
smiles,measurement,setting,value
CC(=O)C1=C(O)C=C2Oc3c(C(C)=O)c(O)c(C)c(O)c3[C@]2(C)C1=O,Potency,[1],inactive
same,Potency,[2],6.3 nM (active)
same,outcome,[3],inactive
same,outcome,[4],inactive
COC(C)=O,outcome,[5],inactive
same,outcome,[6],inactive
same,caspase-3 activation,[7],-0.555%
same,outcome,[8],inactive
same,outcome,[9],inactive
same,outcome,[10],inactive
same,outcome,[11],inactive
same,outcome,[12],inactive
same,outcome,[13],inactive
same,outcome,[14],inactive
same,outcome,[15],inactive
same,outcome,[16],inactive
same,outcome,[17],inactive
same,outcome,[18],inactive
same,outcome,[19],inactive
CCCCCCCCCCCCCCCC(=O)OC/C=C(C)/C=C/C=C(C)/C=C/C1=C(C)CCCC1(C)C,outcome,[19],inactive
C1CNCCN1,outcome,[19],inactive
O=C(O)c1cc2ccccc2c(Cc2c(O)c(C(=O)O)cc3ccccc23)c1O,Potency,[1],inactive
same,"activity change, negative = inhibition",[2],-15.3% [at 11.4 µM]
same,"activity change, negative = inhibition",[4],6.29% [at 11.4 µM]
CN(C)CCCn1cc(C2=C(c3c[nH]c4ccccc34)C(=O)NC2=O)c2ccccc21,outcome,[3],inactive
CN(C)Cc1ccccc1,outcome,[5],inactive
same,outcome,[6],inactive
same,caspase-3 activation,[7],0.691%
same,outcome,[8],inactive
same,outcome,[9],inactive
same,outcome,[10],inactive
same,outcome,[11],inactive
same,outcome,[12],inactive
same,outcome,[13],inactive
same,outcome,[14],inactive
same,outcome,[15],inactive
same,outcome,[16],inactive
same,outcome,[17],inactive
same,outcome,[18],inactive
same,outcome,[19],inactive
COC1=CC(=O)C[C@@H](C)[C@@]12Oc1c(Cl)c(OC)cc(OC)c1C2=O,Potency,[2],inactive
same,outcome,[4],inactive
O=C(O)CC(O)(CC(=O)O)C(=O)O,outcome,[5],inactive
same,outcome,[6],inactive
same,caspase-3 activation,[7],101% (active)
same,outcome,[8],inactive
same,outcome,[9],inactive
same,outcome,[10],inactive
same,outcome,[11],inactive
same,outcome,[12],inactive
same,outcome,[13],inactive
same,outcome,[14],inactive
same,outcome,[15],inactive
same,outcome,[16],inactive
same,outcome,[17],inactive
same,outcome,[18],inactive
same,outcome,[19],inactive
COc1ccc2[nH]c(=O)c3c(c2c1)OC(C)(C)C=C3,Potency,[1],inactive
same,outcome,[19],inactive
same,outcome,[4],inactive
Cc1ccc(OC[C@H](O)[C@H](C)NC(C)C)c2c1CCC2,Potency,[1],inactive
same,outcome,[20],inactive
same,outcome,[3],inactive
CCCCCCCCCC(=O)O,outcome,[5],inactive
same,outcome,[6],inactive
same,caspase-3 activation,[7],-4.13%
same,outcome,[8],inactive
same,outcome,[9],inactive
same,outcome,[10],inactive
same,outcome,[11],inactive
same,outcome,[12],inactive
same,outcome,[13],inactive
same,outcome,[14],inactive
same,outcome,[15],inactive
same,outcome,[16],inactive
same,outcome,[17],inactive
same,outcome,[18],inactive
same,outcome,[19],inactive
CN[C@H]1CC[C@@H](c2ccc(Cl)c(Cl)c2)c2ccccc21,outcome,[3],inactive
C=Cc1ccccc1,outcome,[5],inactive
same,outcome,[6],inactive
same,caspase-3 activation,[7],-0.459%
same,outcome,[8],inactive
same,outcome,[9],inactive
same,outcome,[10],inactive
same,outcome,[11],inactive
same,outcome,[12],inactive
same,outcome,[13],inactive
same,outcome,[14],inactive
same,outcome,[15],inactive
same,outcome,[16],inactive
same,outcome,[17],inactive
same,outcome,[18],inactive
same,outcome,[19],inactive
NCCCC(=O)O,Potency,[1],inactive
same,outcome,[20],inactive
same,Potency,[2],inactive
same,outcome,[19],inactive
same,outcome,[4],inactive
COc1cc(C[C@H]2C(=O)OC[C@@H]2Cc2ccc(OC)c(OC)c2)ccc1O,Potency,[1],3790 nM (active)

# — PubChem BioAssay (NCATS)
